Measurements as given in PubChem BioAssay (EPA / NIEHS).
Several values for one entry are separate records, joined by “and”; a condition that tells them apart may be missing. Equal values may be shown once. Results filed as inconclusive are left out. Activity calls are given as the source filed them. Rule for the calls, unless noted: active = hit-call score of the fitted dose curve at least 0.9, where 1 is the maximum; inconclusive = response in the unintended direction; inactive = score below 0.9.

Columns and labels:
[1] = test system: Thyroperoxidase (TPO), gene 54314; assay: CCTE_Simmons_AUR_rTPO: CCTE's Amplex UltraRed Assay for Thyroperoxidase (TPO) Inhibition, Simmons Lab (AID 2283662);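 for AC50: potency for loss of signal meaning inhibition of peroxidase activity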
Method in brief: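 Rat thyroid microsomal TPO + 25 uM AUR in 200 mM K phosphate; cpd 5 nM–87.5 uM [final], 8 conc, 0.5% DMSO; 300 uM H2O2 starts rxn; 37C dark 30 min; endpoint FI 544/590 nm; n=3.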

[2] = read-out: solute carrier (SLC22A6), SLC22A6 (gene 9356); assay: LTEA_HepaRG_SLC22A6: Life Technologies and Expression Analysis (LTEA) Assay for solute carrier (SLC22A6) using HepaRG (AID 2283653; active = hit-call score of the fitted dose curve at least 0.9, where 1 is the maximum; inactive = score below 0.9); conditions: mRNA level, 48 h; actives raise or lower the signal
Method in brief: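 HepaRG, human liver line; 48 h chemical exposure; 8-pt half-log series from 100 uM in 0.5% DMSO, duplicate wells. Readout: TaqMan qRT-PCR of SLC22A6 mRNA, housekeeping-normalised; bidirectional curve fit vs DMSO baseline.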

[3] = Tanguay_ZF_120hpf_SWIM_legacy: (Legacy) Oregon State University Tanguay Lab 120 Hour Post-fertilization zebrafish Assay for Swim Bladder Malformation (AID 2283654);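 note: swim bladder malformation in each larva scored yes or no under brightfield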
Method in brief: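 Tropical 5D embryos dechorionated at 4 hpf; 1 embryo/well from 6 hpf; static, sealed, dark exposure at 28C until 120 hpf; final DMSO 0.64%; 5uM trimethyltin chloride positive control; swim bladder defect recorded yes/no; dead embryos not scored.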

[4] = Tanguay_ZF_120hpf_TRUN_legacy: (Legacy) Oregon State University Tanguay Lab 120 Hour Post-fertilization zebrafish Assay for Truncated Body (AID 2283655)
Method in brief: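 Whole-embryo zebrafish screen: dechorionated 5D embryos, static exposure 6–120 hpf, 28C, sealed foil-covered plates, 0.64% DMSO. Binary truncation call; gain of signal versus DMSO baseline.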

[5] = read-out: solute carrier (SLC10A1), SLC10A1 (gene 6554); assay: LTEA_HepaRG_SLC10A1: Life Technologies and Expression Analysis (LTEA) Assay for solute carrier (SLC10A1) using HepaRG (AID 2283657; active = hit-call score of the fitted dose curve at least 0.9, where 1 is the maximum; inactive = score below 0.9); conditions: mRNA level, 48 h; actives raise or lower the signal
Method in brief: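 HepaRG, 48 h exposure, 8-pt half-log curve from 100 uM in 0.5% DMSO, duplicates. Read-out: TaqMan qRT-PCR of SLC10A1 mRNA, normalized to three housekeeping genes. Gain/loss fit vs DMSO baseline.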

[6] = read-out: matrix metalloproteinase-1 (MMP1), MMP1 (gene 4312); assay: LTEA_HepaRG_MMP1: Life Technologies and Expression Analysis (LTEA) Assay for matrix metalloproteinase-1 (MMP1) using HepaRG (AID 2283658; active = hit-call score of the fitted dose curve at least 0.9, where 1 is the maximum; inactive = score below 0.9); conditions: mRNA level, 48 h; actives raise or lower the signal
Method in brief: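 MMP1 transcript read by TaqMan qRT-PCR (Fluidigm array) after 48 h chemical exposure of HepaRG cells in serum-free induction medium. Eight-point half-log series, top 100 uM, 0.5% DMSO vehicle. Bidirectional curve fit against DMSO baseline.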

[7] = Tanguay_ZF_120hpf_TR_legacy: (Legacy) Oregon State University Tanguay Lab 120 Hour Post-fertilization zebrafish Assay for Touch Response (AID 2283667)
Method in brief: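 Binary touch-response call at 120 hpf, analysed as gain of signal versus DMSO baseline. Wild-type 5D larvae, static exposure at 28C, 0.64% DMSO final; 5uM trimethyltin chloride as positive control.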

[8] = read-out: Cytochrome P450 (CYP24A1_1), CYP24A1 (gene 1591); assay: LTEA_HepaRG_CYP24A1_1: Life Technologies and Expression Analysis (LTEA) Assay for Cytochrome P450 (CYP24A1_1) using HepaRG (AID 2283671; active = hit-call score of the fitted dose curve at least 0.9, where 1 is the maximum; inactive = score below 0.9); conditions: mRNA level, 48 h; actives raise or lower the signal
Method in brief: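 Readout is CYP24A1 transcript level by qRT-PCR, normalized to three housekeeping genes, with gain or loss of signal fitted against 0.5% DMSO. Human HepaRG cells received compound for 48 h at up to 100 uM.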

[9] = CEETOX_H295R_MTT_cell_viability: Viability Assessment in the CeeTox HT-H295R MTT Assay (AID 2283718; active = hit-call score of the fitted dose curve at least 0.9, where 1 is the maximum; inactive = score below 0.9)
Method in brief: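 Human H295R adrenal cells, prestimulated 48 h with 10 uM forskolin, were exposed 48 h to chemicals in 0.1% DMSO. Viability was measured in the same wells by MTT (0.5 mg/ml, 4 h, 37 C), absorbance 570/650 nm, as percent of controls.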

[10] = Tanguay_ZF_120hpf_ActivityScore_legacy: (Legacy) Oregon State University Tanguay Lab 120 Hour Post-fertilization zebrafish Assay Score for Activity (AID 2283742);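 for AC50: dechorionated Tropical 5D wild-type zebrafish embryos held singly per well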
Method in brief: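 Dechorionated 5D embryos, one per well, static exposure 6–120 hpf, 28C, sealed and dark; final DMSO 0.64% (vol/vol). Brightfield binary scoring of mortality plus 18 endpoints; gain-of-signal fit versus DMSO baseline.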

[11] = Tanguay_ZF_120hpf_NC_legacy: (Legacy) Oregon State University Tanguay Lab 120 Hour Post-fertilization zebrafish Assay for Notochord and Tail Malformation (AID 2283656)
Method in brief: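 Binary notochord-distortion calls, made by brightfield inspection, form the read-out; activity is fitted in the positive direction against DMSO. Exposure ran statically from 6 to 120 hpf at 28C with 0.64% DMSO.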

[12] = CCTE_Simmons_CellTiterGLO_HEK293T: Viability Assessment in CCTE's Assays for Thyroperoxidase (TPO) Inhibition, Simmons Lab (AID 2283665);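 for AC50: cells exposed to compound for 24 h before readout; actives reduce ATP signal below DMSO vehicle meaning cytotoxicity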
Method in brief: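 Luminescent ATP readout (CellTiter-Glo, 20 min at room temperature) after 24 hr exposure of HEK293T cells to 5 nM–87.5 uM final compound; signal loss relative to DMSO vehicle indicated cytotoxicity; dichlone titrated as positive control.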

[13] = test system: Thyroperoxidase (TPO), gene 445522; assay: CCTE_Simmons_GUA_TPO: CCTE's Guaiacol Assay for Thyroperoxidase (TPO) Inhibition, Simmons Lab (AID 2283750)
Method in brief: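 Porcine thyroid microsomes (25 ug) in 200mM potassium phosphate, preincubated 30 s at 37C with compound (8 concentrations, 5 nM–87.5 uM) and 35mM guaiacol; 1mM H2O2 starts reaction. Absorbance change at 450nm over first 80 s; loss of signal versus DMSO, three replicates.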

[14] = STM_H9_OrnithineISnorm_perc: Stemina devTOX quickPredict H9 human embryonic stem cell (hESC)-based Assay for Ornithine (ORN) Metabolite Biomarker, Normalized (AID 2283712; active = hit-call score of the fitted dose curve at least 0.9, where 1 is the maximum; inactive = score below 0.9;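 note: ornithine released into spent medium during last day measured by mass spectrometry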)
Method in brief: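 UPLC-HRMS readout: endogenous ornithine EIC area / 13C-ORN internal standard, then % of 0.1% DMSO median. H9 hESCs (pluripotent), 72h exposure, re-dosed with fresh media q24h; last 24-h spent media, deproteinized in 40% acetonitrile.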

[15] = STM_H9_CystineISnorm_perc: Stemina devTOX quickPredict H9 human embryonic stem cell (hESC)-based Assay for Cystine (CYSS) Metabolite Biomarker, Normalized (AID 2283713; active = hit-call score of the fitted dose curve at least 0.9, where 1 is the maximum; inactive = score below 0.9)
Method in brief: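 UPLC-HRMS read-out: endogenous cystine peak area in spent medium, normalized to isotope-labeled internal standard and to median of 0.1% DMSO controls. Pluripotent H9 cells, 72h exposure, daily medium/compound replenishment; medium from last 24h sampled.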

[16] = CCTE_Padilla_ZF_144hpf_TERATOSCORE: (Legacy) CCTE's 144 Hour Post-fertilization zebrafish Assay Teratoscore, Padilla Lab (AID 2283679; active = hit-call score of the fitted dose curve at least 0.9, where 1 is the maximum; inactive = score below 0.9;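 note: zebrafish embryos with chorions exposed by immersion from 6-8 hpf to 5 dpf with daily renewal; teratogenicity score from eye scoring of death hatching and malformations at 144 hpf; higher score means more developmental defects relative to DMSO baseline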)
Method in brief: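 Larvae scored by eye at 144 hpf for death, hatching and malformations after a day in clean Hanks'. Before that, daily-renewed exposure at 80 uM (0.4% DMSO, 26C) from roughly 6-8 hpf through 5 dpf, 4 embryos per chemical.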

[17] = STM_H9_OrnCyssISnorm_ratio: Stemina devTOX quickPredict H9 human embryonic stem cell (hESC)-based Assay for Ornithine (ORN):Cystine (CYSS) Ratio (AID 2283714)
Method in brief: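 UPLC-HRMS of spent media: ORN/CYSS ratio of internal-standard-normalized percentages, DMSO (0.1%) baseline. Pluripotent H9 hESCs, 72h exposure, daily re-dosing with fresh media; last 24h media collected.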

[18] = ArunA_NOG_NucleusCount: ArunA Biomedical's Neurite Outgrowth (NOG) Assay for Nucleus Count (AID 2283756)
Method in brief: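 Viable neuron count, from Hoechst nuclei passing size and intensity gates, imaged at 20x on differentiated H9-derived human neurons. Exposure lasted 48 h from seeding; activity was scored relative to DMSO.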

[19] = ArunA_NOG_NeuriteLength: ArunA Biomedical's Neurite Outgrowth (NOG) Assay for Neurite Length (AID 2283757)
Method in brief: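 Total neurite length per neuron, from traced βIII-tubulin-labelled processes longer than 10 um on viable Hoechst-gated cells, was scored as decrease from DMSO. Cells were hESC (H9)-derived neurons given 48 h chemical exposure immediately after seeding.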

[20] = ArunA_NOG_NeuritesPerNeuron: ArunA Biomedical's Neurite Outgrowth (NOG) Assay for Neurites Per Neuron (AID 2283758)
Method in brief: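 Differentiated human H9-derived neurons exposed to chemicals for 48 h from seeding, then stained with Hoechst and βIII-tubulin/DyLight 488. Automated imaging counted neurites (processes >10 um) per valid neuron; loss of signal versus DMSO scored.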

O=C(CCl)Nc1ccccc1
AC50 [1]: 16 µM (active)

Cc1cc(C)cc(C)c1
outcome [2]: inactive
outcome [3]: inactive
outcome [4]: inactive
outcome [5]: inactive
outcome [6]: inactive
outcome [7]: inactive
outcome [8]: inactive
outcome [9]: inactive
outcome [10]: inactive

N#Cc1cccnc1
outcome [3]: inactive
outcome [11]: inactive
outcome [7]: inactive
outcome [10]: inactive

CCCCCCCCCCCCOS(=O)(=O)O
AC50 [1]: 28 µM (active) and 48.7 µM (active)
AC50 [12]: 31.9 µM (active) and 92.3 µM (active)

CN(N=O)C(N)=O
AC50 [1]: 58.9 µM (active)
outcome [12]: inactive

O=c1[nH]c(=O)n(Cl)c(=O)n1Cl
outcome [1]: inactive
outcome [12]: inactive

O=C1c2ccccc2C(=O)C1C(=O)C(c1ccccc1)c1ccc(Cl)cc1 (stereo not given)
AC50 [1]: 32.4 µM (active)
AC50 [12]: 36.4 µM (active)

COc1ccccc1N
outcome [3]: inactive
AC50 [1]: 0.39 µM (active)
outcome [12]: inactive
outcome [7]: inactive
outcome [10]: inactive
AC50 [13]: 33.2 µM (active)

N#CS
AC50 [1]: 10.6 µM (active) and 8.87 µM (active)
outcome [12]: inactive
outcome [14]: inactive
outcome [15]: inactive

Oc1cc(Cl)c(Cl)cc1Cl
outcome [3]: inactive
outcome [4]: inactive
outcome [11]: inactive
outcome [7]: inactive
AC50 [16]: 5.5 µM (active)
AC50 [10]: 32.1 µM (active)

CC(C)(C)c1ccccc1O
outcome [3]: inactive
outcome [4]: inactive
outcome [11]: inactive
outcome [1]: inactive
AC50 [12]: 55.4 µM (active)
outcome [9]: inactive
outcome [10]: inactive

Nc1ccc(N)cc1
AC50 [1]: 5.63 µM (active)
AC50 [12]: 32 µM (active)

CCOP(=S)(OCC)SCS(=O)(=O)C(C)(C)C
AC50 [1]: 43.8 µM (active)
outcome [12]: inactive

O=S1(=O)OC(c2cc(Br)c(O)c(Br)c2)(c2cc(Br)c(O)c(Br)c2)c2ccccc21
AC50 [1]: 25.9 µM (active)
AC50 [12]: 11.1 µM (active)

OCCN(CCO)CCO
outcome [3]: inactive
outcome [4]: inactive
outcome [11]: inactive
AC50 [14]: 0.0236 µM (active)
outcome [15]: inactive
outcome [17]: inactive
outcome [10]: inactive

N#CCC#N
AC50 [1]: 7.66 µM (active)
outcome [12]: inactive

Nc1ncn[nH]1
outcome [14]: inactive
outcome [15]: inactive
outcome [18]: inactive
outcome [19]: inactive
outcome [20]: inactive
